Sampled rows, rich in hits. Any-hit rate of the full collection: about 1%.
gsp agonist: agonists of gsp mutant (McCune-Albright syndrome) | gsp mutant cells, cAMP HTRF, 30 min | Potency, µM (highest dose often 76.9 µM), for inactives: at the highest dose activation (cAMP increase), actives largely listed as activators | hit rate 0.13% among 340,000 | AID 624287; active = well fitted activation curve with a large enough effect; inconclusive = small, poorly fitted or top-dose-only effect, or another doubt; inactive = no such curve, though single readings can be large or run the other way; cell line not stated here;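 also: phosphodiesterase inhibitor Ro 20-1724 added with compounds to block cAMP breakdown; potency is read from the fitted curve at half-maximal effect; nearly all actives have a fitted effect of over 60% in size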
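Cells stably selected in G418 were plated at 2000/well, grown 16-24 hr, then given compounds in DMSO with the PDE inhibitor […] (300 uM solution added) for 30 min at 37C; cAMP was read by HTRF.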
RXFP1 agonist: activates the human relaxin receptor RXFP1. Q9HBX9. HEK293T-RXFP1 cAMP TR-FRET, 30 min; response scale: percent of porcine relaxin response, buffer zero. Potency, µM (doses to about 57.5 µM), without a hit: at the top dose activation, actives largely listed as activators. hit rate 0.3% among 370,000; active = well fitted activation curve with a large enough effect; inconclusive = small, poorly fitted or top-dose-only effect; also: potency is read from the fitted curve at half-maximal effect; % is scaled to controls: 0 for no effect and ±100 for the full control effect; nearly all actives have a fitted effect of over 60% in size
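HEK293T cells stably expressing RXFP1 were pretreated with the PDE4 inhibitor Ro 20174, exposed to compounds for 30 min at 37C, lysed, and cAMP was read by TR-FRET. Data normalized to buffer (basal) and 29 nM porcine relaxin (100%).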
TSHR antag: human thyrotropin receptor antagonism; P16473; TSHR-expressing cells, TSH-stimulated cAMP HTRF, 2 h; stronger effect = lower value; activity change, negative = inhibition, % at 11.5 µM; hit rate 0.2% among 330,000; AID 504810;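 active = activity change below a set negative limit, meaning inhibition stronger than a set level, cut at about -70% in these data; inconclusive = activity change between two set negative limits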; also: % is scaled to controls: 0 for no effect and ±100 for the full control effect
Target sequence (P16473 whole entry, looked up): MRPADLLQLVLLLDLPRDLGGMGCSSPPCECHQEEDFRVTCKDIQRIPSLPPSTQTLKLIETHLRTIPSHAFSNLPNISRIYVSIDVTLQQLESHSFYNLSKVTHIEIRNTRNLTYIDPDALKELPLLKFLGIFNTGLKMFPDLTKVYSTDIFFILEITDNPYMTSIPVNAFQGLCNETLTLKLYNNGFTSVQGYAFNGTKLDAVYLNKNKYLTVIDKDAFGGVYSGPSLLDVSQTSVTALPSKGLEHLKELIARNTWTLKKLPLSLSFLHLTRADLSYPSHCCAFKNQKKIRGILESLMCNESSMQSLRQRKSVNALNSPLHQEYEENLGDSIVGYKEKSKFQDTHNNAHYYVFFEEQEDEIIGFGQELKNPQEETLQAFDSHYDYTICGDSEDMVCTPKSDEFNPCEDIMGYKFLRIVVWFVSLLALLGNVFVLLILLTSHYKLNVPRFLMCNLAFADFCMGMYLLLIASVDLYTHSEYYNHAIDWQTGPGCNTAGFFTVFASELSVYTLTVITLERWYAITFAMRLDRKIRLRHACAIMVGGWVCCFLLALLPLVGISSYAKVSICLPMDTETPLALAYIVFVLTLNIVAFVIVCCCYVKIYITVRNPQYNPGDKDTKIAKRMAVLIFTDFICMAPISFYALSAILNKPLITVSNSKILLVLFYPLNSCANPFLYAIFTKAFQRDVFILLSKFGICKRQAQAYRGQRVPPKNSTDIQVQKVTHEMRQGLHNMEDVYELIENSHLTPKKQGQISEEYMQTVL
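TSHR-expressing cells, 200/well, pre-treated with compound, then stimulated with EC80 TSH (4nM final) for 2 hours at 37 deg C. cAMP measured by competitive HTRF: anti-cAMP cryptate antibody in lysis buffer plus cAMP-d2, read after 30 minutes at room temperature.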
gsp antagonist: antagonizes gsp, the McCune-Albright syndrome mutation; hit rate 0.4% among 340,000; gsp-mutant cells, cAMP HTRF, 30 min; Potency, µM (titrated, usually from 76.9 µM), without a hit: at the top dose activity change, negative = inhibition, most hits filed as inhibitors; calls by dose curve; cell line not stated here;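 also: intracellular cAMP measured with PDE inhibitor Ro 20-1724 present during compound exposure; potency is read from the fitted curve at half-maximal effect; % is scaled to controls: 0 for no effect and ±100 for the full control effect; nearly all actives have a fitted effect of over 65% in size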
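Measurement of cellular cAMP by homogeneous time-resolved fluorescence following a 30 min compound exposure at 37C. The PDE inhibitor […] was present throughout; the assay buffer was DPBS with 0.05% BSA and 0.005% Tween 20.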
RXFP1 antagonist: RXFP1 (human) relaxin receptor antagonism | Q9HBX9 | HEK293-RXFP1, relaxin-stimulated cAMP HTRF, 30 min; stronger effect = lower value | activity change, negative = inhibition, % at 57.5 µM | hit rate 0.59% among 350,000 | AID 1259400;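 active = activity change of -60% or lower, but not beyond a set lower limit; inconclusive = change between -60% and -40%, or beyond the set limit; inactive = change above -40%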; also: % is scaled to controls: 0 for no effect and ±100 for the full control effect
* marks the source's active call; other numbers are inactive results; ? = inconclusive; . = no result given; [ ] = dose if it differs, or a comment.

SMILES | gsp agonist | RXFP1 agonist | TSHR antag | gsp antagonist | RXFP1 antagonist
O=C1C=CC(=O)N1c1ccc2c(c1)C(NC(=O)C(F)(F)F)c1ccccc1-2 (stereo not given) | 0% | . | . | 7% | -97*
Cn1c2ccccc2c2nnc(SCC(=O)Nc3cccc(C(=O)O)c3)nc21 | 14µM* | 16µM* | 4 | -12% | 2
CCOc1cc(N2CCOCC2)c(OCC)cc1NC(=O)c1cccc(S(=O)(=O)N2CCOCC2)c1 | -24% | . | -88* | -14% | -11
CCC1(c2ccccc2)SCC(c2ccccc2)=NC1=O (stereo not given) | 3% | . | . | -15% | -62*
CCOc1ccc(/C=C2\SC(=S)NC2=O)cc1OC | -26% | 1% | -25 | ? | -73*
CCN(CC)CCCNC(=S)N1CCN(c2nc(-c3ccc(F)cc3)cs2)CC1 | 2%[15.4 µM] | 1% | 31 | 11% | -74*
Cc1ccc2nc(SCC(=O)Nc3ccc(F)cc3)nc(=O)n2c1 | 14µM* | 22% | -5 | 17% | 10
O=C(O)c1ccccc1NC(=O)c1cc2ccccc2oc1=O | ? | 4% | -15 | 32µM* | -14
O=C(NCCc1ccccc1Cl)c1ccc2c(=O)n(-c3ccccc3)c(=O)[nH]c2c1 | . | -3% | . | . | -21
O=C1c2[nH]nc(-c3ccccc3O)c2C(c2cccc(O)c2)N1Cc1ccncc1 (stereo not given) | . | 1% | . | . | -11
CCOC(=O)N1CCN(CC(=O)Nc2ccc([N+](=O)[O-])cc2C(=O)Nc2ccccc2F)CC1 | 10% | -2% | -9 | 28µM* | 2
CCc1ccccc1NC(=O)Nc1ccc2snnc2c1 | . | 2% | . | . | .
C[C@@H]1[C@@H](Sc2ccccc2)CC(=O)O[C@@H]1c1ccc(-c2ccccc2)cc1 | 23% | . | . | -18% | .
COc1ccc(-c2nc(NC(=O)c3ccc(OCC(=O)Nc4ccc(F)cc4)c(OC)c3)sc2C)cc1 | ? | 28µM* | 42 | 47% | -18
CCn1nc(C)cc1-c1nnc(Sc2ncc([N+](=O)[O-])s2)n1C | 8% | 1% | -92* | 11% | -73*
CCN(CC)S(=O)(=O)c1ccc(C(=O)Nc2ccc(Cc3ccncc3)cc2)cc1 | 35% | 0% | -30 | 50µM* | -20
O=C1N=c2ccccc2=C1c1sc(Nc2cccc(O)c2)nc1O | -61% | 0% | -8 | ? | -9
C=CCSc1nnc(NC(=O)c2cccc(S(=O)(=O)N(C)c3ccccc3)c2)s1 | -1% | -2% | -35 | 40µM* | -28
COc1ccc(Nc2cc(C(=O)NCCCN(C)Cc3ccccc3)c3ccccc3n2)cc1OC | . | 1% | . | . | ?
CN(C)c1ccc(/C=N/n2c(-c3ccccc3Br)n[nH]c2=S)cc1 | 5% | 2% | -7 | ? | -94*
COc1cccc(CN2CCN(Cc3cccn3-c3cccnc3)CC2CCO)c1 (stereo not given) | -13% | 1% | 4 | 50µM* | -7
Cc1[nH]c2ccccc2c1NC(=O)CN1CCN(c2cccc(C(F)(F)F)c2)CC1 | -27% | 0% | . | 50µM* | 8
CCCCCCCCNc1ncnc2ccccc12 | 5% | -2% | ? | 0.89µM* | -10
N#Cc1c(N)nc2c3c(sc(=N)c2c1N)NC(=O)CC3c1ccccc1 (stereo not given) | 31% | 28µM* | 9 | 6% | 4
COc1cc(C(=O)Nc2nc(-c3cc(C)ccc3C)c(C)s2)ccc1OCC(=O)Nc1ccc(F)cc1 | ? | 32µM* | -8 | 5% | 3
SMILES | gsp agonist | RXFP1 agonist | TSHR antag | gsp antagonist | RXFP1 antagonist
CCS(=O)(=O)c1nc(S(=O)(=O)c2ccc(C)cc2)c(N2CC(C)OC(C)C2)s1 (stereo not given) | ? | 28µM* | 15 | 4% | -15
O/N=C/c1cn(-c2ccccc2)nc1-c1cccnc1 | 5%[15.4 µM] | 1% | 17 | -13% | -19
N#Cc1ccccc1NC(=O)CN1CCN(Cc2ccccc2)CC1 | 0%[15.4 µM] | 0% | -9 | 35µM* | -6
COc1ccc(NC(=O)C2CCN(S(=O)(=O)c3c(C)noc3/C=C/c3cccs3)CC2)cc1Cl | . | 2% | . | . | 0
COc1ccc(CCNc2nc(C)nc3c2oc2ccccc23)cc1OC | 12% | 1% | ? | 40µM* | ?
Cc1ccc(-c2nc(CCNC(=O)C(=O)Nc3ccc(F)cc3F)cs2)cc1 | . | 5% | . | . | 1
CCOC(=O)C1CCCN(S(=O)(=O)c2ccc(N3CCCCS3(=O)=O)cc2)C1 (stereo not given) | . | 5% | . | . | 3
O=C1c2[nH]nc(-c3ccc(F)cc3)c2C(c2ccccc2F)N1c1ccccc1 (stereo not given) | . | 6% | . | . | -68*
Cc1ccc2nc(SCC(=O)Nc3ccc(Cl)cc3)nc(=O)n2c1 | 25%[15.4 µM] | 18% | -13 | 10% | 5
CCc1c(C)c2ccc3c(c2oc1=O)CN(Cc1ccccc1)CO3 | . | 17% | . | . | .
CCCS(=O)(=O)c1nc(S(=O)(=O)c2ccc(C)cc2)c(N2CCN(CC)CC2)s1 | ? | ? | 22 | 14% | 34
CCN(CCNC(=O)C1CCN(Cc2nc(-c3ccc(Cl)cc3)oc2C)CC1)c1ccccc1 | 1% | 1% | -3 | 1% | -62*
O=C(Nc1cc(C(=O)N2CCCC2)ccc1N1CCCC1)c1ccccc1F | ? | -1% | -4 | 6.3µM* | -26
CCN(CC(=O)Nc1ccccc1C(F)(F)F)C(=O)CN1C(=O)NC(C)(c2ccccc2)C1=O (stereo not given) | 26% | 0% | -3 | -3% | 3
CC(=O)NCCNc1nc2c(-c3cccc(C)c3)nnn2c2ccccc12 | -1% | 3% | 6 | 4% | -20
Cc1sc2ncnc(SCC(=O)N(C)C3CCS(=O)(=O)C3)c2c1C (stereo not given) | 27%[15.4 µM] | ? | 6 | 7% | -17
Cc1ccc(S(=O)(=O)N(C)c2ccc(C(=O)Nc3cccc(C)n3)cc2)cc1 | 9%[15.4 µM] | 0% | -12 | 35µM* | -35
CC(C)c1nnc(NC(=O)c2nc(S(=O)(=O)Cc3ccccc3F)ncc2Cl)s1 | -3% | 2% | ? | ? | -28
CN(C(=O)c1cc(S(=O)(=O)N2CCc3ccccc32)cn1C)C1CCCCC1 | -19% | 0% | -3 | -11% | -103*
CC(C)(CNC(=S)NCCc1ccccc1)CNC(=S)NCCc1ccccc1 | -3% | 1% | -14 | 35µM* | -3
CCOC(=O)Cc1csc(Nc2ccc(Cl)cc2)n1 | -13% | 2% | -2 | -13% | 6
COc1ccc(C2C(=O)N(C3CCC(C)CC3)CC(=O)N2C2CCCC2)cc1OC (stereo not given) | . | 2% | . | . | -2
CC(C)N(Cc1nc(-c2ccc(Cl)cc2)no1)C(=O)c1ccco1 | . | 0% | . | . | .
COc1ccc2c(c1)c1c(c(=O)n(-c3cccc(C)c3)c(=O)n1CC(=O)NCC1CCCO1)n2C (stereo not given) | . | 2% | . | . | .
O=C(O)C1CCC(Cn2c(SCc3cc(=O)n4cc(Br)ccc4n3)nc3ccsc3c2=O)CC1 (stereo not given) | 21%[15.4 µM] | 8.9µM* | 6 | . | -3
CCc1cccc(NC(=O)COc2cc(=O)n(CC)c3ccccc23)c1 | . | 21% | . | . | -9
N#Cc1c(N)nc2c3c(sc(=N)c2c1N)NC(=O)CC3c1c(F)cccc1Cl (stereo not given) | 7% | ? | 30 | 4% | 8

Screens deposited in PubChem BioAssay by National Center for Advancing Translational Sciences (NCATS).
